Screens deposited in PubChem by several laboratories.
Shown are actives, neighbours in structure and some others; about 1.2% of the full set was active somewhere.
NPR2 activator: GC-B (human) receptor activation; P20594; HEK293-GC-B cells, CNP EC30, cGMP TR-FRET; 0% at EC30 CNP, 100% saturating CNP; activation, % at 10 µM; hit rate 0.11% among 370,000;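 active means activation at 10 µM reaching about 35% in either raw or pattern-adjusted values, limit read from the data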
NOD2-RIPK2 inh: inhibitors of human NOD2-RIPK2 interaction. O43353. CHO BLA complementation NOD2-RIPK2, CCF4 ratio. inhibition, % at 4.98 µM. hit rate 0.38% among 360,000. AID 624267; in the data active means inhibition above about 21%;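 further: 0% = vehicle only and 100% = reference blocker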
Neddyl block: blocks human cullin neddylation. hit rate 0.58% among 360,000. TR-FRET cullin neddylation, biochemical. inhibition, % at 25 µM; in the data active means inhibition above about 36%
NPR1 activator: GC-A (human) enzyme activation; P16066; HEK293 GC-A cells, cGMP TR-FRET, EC30 ANP; 0% at EC30 ANP, 100% saturating ANP; activation, % at 10 µM; hit rate 0.14% among 370,000; AID 1671463; in the data active means activation above about 40%
TLR4 MyD88 comp: blocks binding of human TLR4 to MyD88 | O00206+Q99836 | HeLa CL3-4 TLR4/MyD88 BLA complementation, FRET ratio | inhibition, % at 8.4 µM | hit rate 0.18% among 200,000; in the data active means inhibition above about 25%;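 further: 0% = vehicle and 100% = reference inhibitor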
Target sequence (O00206 whole entry, looked up): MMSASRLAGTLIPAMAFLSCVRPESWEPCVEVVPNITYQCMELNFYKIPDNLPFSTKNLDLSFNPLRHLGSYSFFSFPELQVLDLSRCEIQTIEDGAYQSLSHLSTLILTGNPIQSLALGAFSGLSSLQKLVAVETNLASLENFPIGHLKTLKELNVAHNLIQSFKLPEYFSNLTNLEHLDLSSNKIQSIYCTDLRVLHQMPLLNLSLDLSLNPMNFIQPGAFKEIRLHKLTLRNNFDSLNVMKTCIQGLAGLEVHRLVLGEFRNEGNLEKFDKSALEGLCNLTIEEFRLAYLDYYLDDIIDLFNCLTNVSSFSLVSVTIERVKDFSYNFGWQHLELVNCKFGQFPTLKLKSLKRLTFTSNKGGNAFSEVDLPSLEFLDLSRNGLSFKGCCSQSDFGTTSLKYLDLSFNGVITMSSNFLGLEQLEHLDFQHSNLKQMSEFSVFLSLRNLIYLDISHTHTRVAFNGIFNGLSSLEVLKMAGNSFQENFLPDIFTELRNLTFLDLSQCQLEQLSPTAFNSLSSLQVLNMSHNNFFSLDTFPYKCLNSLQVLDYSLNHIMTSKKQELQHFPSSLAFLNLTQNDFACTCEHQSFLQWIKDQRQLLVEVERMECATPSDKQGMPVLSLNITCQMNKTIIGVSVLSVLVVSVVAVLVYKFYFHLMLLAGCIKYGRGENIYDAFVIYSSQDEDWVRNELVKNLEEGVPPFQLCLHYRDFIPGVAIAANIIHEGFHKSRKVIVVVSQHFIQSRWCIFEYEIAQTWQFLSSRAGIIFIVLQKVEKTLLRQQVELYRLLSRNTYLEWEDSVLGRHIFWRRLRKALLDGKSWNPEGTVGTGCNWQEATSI
Target sequence (Q99836 whole entry, looked up): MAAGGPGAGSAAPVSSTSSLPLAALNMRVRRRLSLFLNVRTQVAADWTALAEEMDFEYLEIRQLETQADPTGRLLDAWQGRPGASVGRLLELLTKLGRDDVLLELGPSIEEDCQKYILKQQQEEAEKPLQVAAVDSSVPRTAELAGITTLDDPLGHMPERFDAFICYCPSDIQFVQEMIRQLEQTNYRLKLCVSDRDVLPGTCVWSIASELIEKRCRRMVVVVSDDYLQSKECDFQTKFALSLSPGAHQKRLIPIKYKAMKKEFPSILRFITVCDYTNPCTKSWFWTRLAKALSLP
TLR9-MyD88 block: blocks human TLR9 binding to MyD88. inhibition, % at 4.98 µM. Q9NR96+Q99836. CHO BLA complementation TLR9-MyD88, CCF4 FRET ratio. hit rate 0.21% among 340,000;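 active means inhibition above the mean over all tested compounds plus 3 SD, cut at about 21% in these data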;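 further: 0% = DMSO only wells and 100% = clavulanate BLA inhibitor control wells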
* hit, by the source's call; · = not tested or not shown.

SMILES | NPR2 activator | NOD2-RIPK2 inh | Neddyl block | NPR1 activator | TLR4 MyD88 comp | TLR9-MyD88 block
COC(=O)c1ccc2nc(-c3ccccc3)c(Cc3ccccc3)n2c1 | 27.2 | · | · | 19.7 | · | ·
CCCC[n+]1ccn(-c2nc3ccccc3nc2[N-]S(=O)(=O)c2ccccc2)c1 | -3.3 | 6.7 | 38.6 | -0.2 | -1.9 | 3.7
COC(=O)c1ccc2nc(-c3ccccc3)c(Cc3ccc(C)cc3)n2c1 | 38.9* | -17.6 | · | 29.8 | · | ·
CN1C(=O)N(CC(=O)Nc2ccc3c(c2)OCO3)C(=O)C12CCCCC2 | 1.1 | 4.0 | 0.6 | -3.0 | · | -2.5
COc1ccc(Nc2nc(N3CCCCC3)nc3ccccc23)c(OC)c1 | -5.9 | -1.8 | 40.1* | -6.0 | 5.1 | -3.0
C#CCOCCOCCOCCNc1nc(N2CCN(C(=O)CCCCCCCCCCNC(=O)[C@H](CCCCN)n3cc(CCO)nn3)CC2)nc(N2CCN(C(=O)CCCCCCCCCCNC(=O)[C@H](CCCCN)n3cc(CCO)nn3)CC2)n1 | · | 7.6 | -24.0 | · | · | -6.7
O=C(CN(CCc1ccccc1)S(=O)(=O)c1ccc(F)cc1)N1CCOCC1 | -4.9 | · | · | 0.7 | · | ·
CCCc1cc(-c2ccc3c(c2)COc2c4ccccc4nn2-3)on1 | 1.7 | -5.8 | · | -0.4 | · | -4.8
CCOC(=O)C1=C(N)Oc2cc(O)ccc2C1c1ccc(C)cc1 (configuration not stated) | 0.2 | -7.0 | 5.8 | 48.6* | · | -10.9
CCN(CC)CCNC(=O)c1cn(CC)c2cc(N3CCN(C)CC3)c(F)cc2c1=O | 7.9 | 9.6 | 47.0* | 7.9 | · | 2.3
CC1CCN(S(=O)(=O)c2cc(C(=O)N3CCN(c4ccccc4)CC3)ccc2Br)CC1 | 3.2 | -5.2 | -21.1 | -2.4 | · | 7.7
Cc1cc(C(=O)N2CCC2(C)C(=O)O)nn1C(C)(C)C (configuration not stated) | 1.5 | -0.8 | -1.6 | -1.1 | · | ·
C=CC[n+]1ccn(-c2nc3ccccc3nc2[N-]S(=O)(=O)c2cccs2)c1 | 9.3 | -3.8 | 45.6* | 10.9 | · | 2.1
Cc1cc(C)cc(C(=O)OCCN(C)C2CN(Cc3cn(Cc4cccc(F)c4)nn3)S(=O)(=O)C2)c1 (configuration not stated) | -5.2 | · | · | -5.2 | · | ·
O=C(OCc1cn(Cc2cccc(F)c2)nn1)N1CCCCC1 | 7.3 | · | · | 1.8 | · | ·
Cn1ccc2c(-c3cccc(C=O)c3)cc3c(c21)C1CCC3O1 (configuration not stated) | -5.6 | -1.6 | 37.4 | -5.4 | · | ·
Nc1sc(Cc2ccccc2)cc1C(=O)c1c(-c2ccccc2)[nH]c2ccccc12 | -1.2 | -0.6 | 4.0 | 60.4* | · | ·
CC[C@@H](CCC1CCCCC1)CN(c1ccccc1)S(C)(=O)=O | -8.4 | · | · | -1.5 | · | ·
CC(=O)Nc1sc2c(c1-c1nc3ccccc3s1)CCCNC2 | 34.3* | · | · | 30.0 | · | ·
Cc1[nH]c2ccccc2c1C(=O)C(=O)NCc1nnnn1-c1ccc(F)c(F)c1 | -8.2 | 11.1 | 6.9 | 0.5 | · | -6.3
Cc1ccnc(Nc2nc(-c3c(C)nc4sccn34)cs2)c1 | 36.7* | -1.9 | 9.2 | 32.0 | 7.0 | 6.5
COC(=O)C1CN(Cc2ccc(OC)cc2)CCS(=O)(=O)N1Cc1ccc(C(F)(F)F)cc1 (configuration not stated) | 1.4 | · | · | -3.6 | · | ·
CC1(C)CC(=O)c2cc(OCC(=O)N3CCN(c4ccccc4F)CC3)ccc2O1 | -0.9 | 3.6 | 52.0* | -1.5 | 3.7 | -0.2
O=C(N/N=C/c1sc(N2CCOCC2)nc1-c1ccccc1)c1cccc(S(=O)(=O)N2CCOCC2)c1 | -1.7 | 0.9 | 37.2* | -0.6 | · | 11.4
C=CCn1c(SCC(=O)Nc2ccccc2-c2ccccc2)nnc1-c1ccccc1 | -11.3 | · | · | -9.5 | · | ·
SMILES | NPR2 activator | NOD2-RIPK2 inh | Neddyl block | NPR1 activator | TLR4 MyD88 comp | TLR9-MyD88 block
C#CCOCCOCCOCCNc1nc(N2CCN(C(=O)CCCCCCCCCCNC(=O)[C@H](CCCCN)n3cc(CCO)nn3)CC2)nc(N2CCN(C(=O)CCCCCCCCCCNC(=O)[C@H](CCCN=C(N)N)n3cc(C[C@@H](C)CC)nn3)CC2)n1 | · | 20.4 | -12.9 | · | · | 21.5*
C#CCOCCOCCOCCNc1nc(N2CCN(C(=O)CCCCCCCCCCNC(=O)[C@H](CCCCN)n3cc(CCCC(=O)O)nn3)CC2)nc(N2CCN(C(=O)CCCCCCCCCCNC(=O)[C@H](CCCN=C(N)N)n3cc(C[C@@H](C)CC)nn3)CC2)n1 | · | 9.6 | -23.1 | · | · | -2.4
NC(=O)C1CCN(c2ncc(Br)s2)CC1 | -0.1 | · | · | 2.8 | · | ·
C#CCOCCOCCOCCNc1nc(N2CCN(C(=O)CCCCCCCCCCNC(=O)Cn3cc(C[C@@H](C)O)nn3)CC2)nc(N2CCN(C(=O)CCCCCCCCCCNC(=O)[C@H](CCCCN)n3cc(C[C@@H](C)CC)nn3)CC2)n1 | · | 24.1* | -19.4 | · | · | -1.7
CN(C)CC1CCC/C(=C\c2ccc(OC(=O)c3ccc(Cl)cc3)cc2)C1=O (configuration not stated) | 4.4 | 3.9 | 0.5 | 40.1* | · | -7.0
O=C(O)c1ccc(Nc2cc(Cl)c3nonc3c2[N+](=O)[O-])cc1 | -1.3 | -1.9 | -34.1 | 1.8 | 10.8 | 9.9
COc1cc(/C=C/c2cc(C(=O)O)c3ccccc3n2)ccc1OC(F)F | 0.8 | -6.1 | 40.2* | 1.6 | · | -2.3
COC(=O)N1C[C@H](OC)[C@H]2C[C@@H]1c1ccccc1O2 | 6.1 | · | · | 0.6 | · | ·
COc1ccccc1-c1c(C)nn2c(N3CCC(C)CC3)cc(C)nc12 | -6.3 | -4.2 | 38.3* | -1.7 | · | 2.2
Cc1ccc(NC(=O)C2CC3CCC2C3)c(C)c1 (configuration not stated) | 3.2 | · | · | -2.0 | · | ·
CCOC(=O)N1CCN(CCC(=O)c2ccc(OC)cc2)CC1 | -4.9 | -4.1 | -1.9 | 4.4 | 2.5 | 5.7
CC(=Nc1ccc(Br)cc1)c1sc2ccccc2c1O | 3.8 | 7.3 | · | -0.8 | · | 1.0
COC(=O)C1=C(C)NC2=C(C(=O)CCC2)C1c1ccc(-c2ccsc2C(=O)OC)o1 (configuration not stated) | -7.7 | -14.9 | 38.4* | -8.0 | · | -6.1
Cc1ccc(N=Cc2c(O)c3ccccc3n(C)c2=O)cc1 | -2.2 | 0.2 | 8.1 | 0.6 | · | 6.5
CC(C)CN(CC(C)C)c1nc(N)c(C#N)c(CC#N)c1C#N | 18.2 | 5.8 | 37.7* | 14.9 | 7.7 | -3.1
CC1=C(C(=O)N(C(C)C)C(C)C)CC(CC(=O)NCc2ccco2)C(=O)N1Cc1ccccc1 (configuration not stated) | 1.2 | -2.7 | -0.4 | 5.1 | · | ·
COC(=O)CSc1nnc(-c2ccc(NS(=O)(=O)c3ccc(Cl)s3)cc2)o1 | 1.1 | · | · | 16.6 | · | ·
CC(=Nc1ccccc1)c1sc2ccccc2c1O | 0.0 | -14.0 | 44.4* | -4.5 | 8.2 | 6.8
